For some of these results: Entries with a potency or affinity are not part of this list.
Legend:
[1] = target: Protein translocase subunit SecA (Escherichia coli (strain K12)) (UniProt P10408); test: Assay to Identify E. coli SecA ATPase Inhibitors; format: functional; set-up: scale not given: direction of the effect not stated beside the values; details: 30 µM
[2] = target: T1, Ubiquitin-activating enzyme e1, putative (Leishmania donovani (strain BPK282A1)) (UniProt E9BSI1); test: Leishmania donovani Ubiquitin Activating Enzyme (LdE1); format: functional; set-up: scale not given: direction of the effect not stated beside the values; details: 30 µM
T1 sequence (whole entry): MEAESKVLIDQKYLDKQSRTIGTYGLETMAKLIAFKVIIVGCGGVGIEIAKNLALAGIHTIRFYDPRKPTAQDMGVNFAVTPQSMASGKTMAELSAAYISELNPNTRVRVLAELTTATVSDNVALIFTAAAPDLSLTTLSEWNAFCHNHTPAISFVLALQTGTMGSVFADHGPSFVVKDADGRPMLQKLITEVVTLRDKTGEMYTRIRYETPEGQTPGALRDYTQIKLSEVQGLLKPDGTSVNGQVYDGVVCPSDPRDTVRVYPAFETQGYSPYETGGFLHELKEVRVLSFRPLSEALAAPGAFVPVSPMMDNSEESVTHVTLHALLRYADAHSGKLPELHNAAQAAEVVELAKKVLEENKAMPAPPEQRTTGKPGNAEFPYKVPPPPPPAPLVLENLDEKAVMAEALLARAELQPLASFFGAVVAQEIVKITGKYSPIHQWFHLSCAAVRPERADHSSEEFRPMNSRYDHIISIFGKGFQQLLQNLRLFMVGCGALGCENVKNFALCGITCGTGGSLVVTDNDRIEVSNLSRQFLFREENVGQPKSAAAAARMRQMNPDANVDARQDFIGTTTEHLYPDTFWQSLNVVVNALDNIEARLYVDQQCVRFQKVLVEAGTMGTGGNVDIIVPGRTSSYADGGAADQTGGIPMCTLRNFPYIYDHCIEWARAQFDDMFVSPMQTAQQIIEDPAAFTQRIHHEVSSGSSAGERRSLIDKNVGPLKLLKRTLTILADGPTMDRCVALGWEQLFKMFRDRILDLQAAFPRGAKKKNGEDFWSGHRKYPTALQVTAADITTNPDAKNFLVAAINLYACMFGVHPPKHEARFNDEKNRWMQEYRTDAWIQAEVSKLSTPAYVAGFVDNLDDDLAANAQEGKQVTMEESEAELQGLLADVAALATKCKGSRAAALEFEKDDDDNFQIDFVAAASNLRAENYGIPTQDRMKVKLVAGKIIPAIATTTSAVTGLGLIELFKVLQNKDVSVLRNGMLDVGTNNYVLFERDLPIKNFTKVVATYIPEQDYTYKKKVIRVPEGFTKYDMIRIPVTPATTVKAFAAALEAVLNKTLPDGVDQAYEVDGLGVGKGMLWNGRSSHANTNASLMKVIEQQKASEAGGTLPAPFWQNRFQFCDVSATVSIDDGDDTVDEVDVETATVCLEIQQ

[3] = target: T2, Aspartate--tRNA(Asp/Asn) ligase (Mycobacterium tuberculosis (strain ATCC 25618 / H37Rv)) (UniProt P9WFW3); test: Assay for Asp RNA synthetase-1 from Mycobacterium tuberculosis; format: functional; set-up: scale not given: direction of the effect not stated beside the values; details: 30 µM; note: in the data most compounds retested in dose-response had high values
T2 sequence (whole entry): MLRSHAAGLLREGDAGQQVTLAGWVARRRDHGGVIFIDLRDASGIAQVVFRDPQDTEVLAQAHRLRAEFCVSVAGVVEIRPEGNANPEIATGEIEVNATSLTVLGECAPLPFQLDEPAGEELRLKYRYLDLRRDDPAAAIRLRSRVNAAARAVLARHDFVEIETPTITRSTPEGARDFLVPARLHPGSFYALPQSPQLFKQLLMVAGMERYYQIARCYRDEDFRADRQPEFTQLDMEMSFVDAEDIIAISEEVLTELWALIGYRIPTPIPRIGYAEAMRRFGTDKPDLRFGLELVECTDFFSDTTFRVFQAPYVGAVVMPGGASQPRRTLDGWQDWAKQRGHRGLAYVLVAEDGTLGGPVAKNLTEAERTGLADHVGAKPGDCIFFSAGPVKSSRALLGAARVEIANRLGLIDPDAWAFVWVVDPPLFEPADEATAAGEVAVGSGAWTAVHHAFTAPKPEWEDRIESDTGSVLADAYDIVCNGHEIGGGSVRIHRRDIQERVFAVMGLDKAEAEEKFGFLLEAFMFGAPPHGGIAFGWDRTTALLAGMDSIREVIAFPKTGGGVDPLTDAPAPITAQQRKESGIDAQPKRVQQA

[4] = target: AMP-activated protein kinase, AMPK (Homo sapiens) (UniProt P54646+O43741+P54619+Q9UGJ0+Q9Y478+Q13131+Q9UGI9); test: AMP-dependent Kinase enzyme assay. An in vitro enzyme assay that detects ADP turnover that is directly proportional to AMPK activity. This uses naive AMPK that is activated during the assay with MK-8722; format: functional; set-up: scale not given: direction of the effect not stated beside the values; details: 30 µM
[5] = target: Sialic acid-binding Ig-like lectin 9 (Homo sapiens) (UniProt Q9Y336); test: Hs-Siglec9 ALPHAscreen SOP 20170721; set-up: scale not given: direction of the effect not stated beside the values; details: 10 µM
Trypanosoma cruzi = test: Trypanosoma cruzi phosphomannomutase and mannose-1-phosphate guanylyltransferase assay; format: functional; set-up: scale not given: direction of the effect not stated beside the values; details: 10 µM
[6] = target: T3, Arginase-2, mitochondrial (Homo sapiens) (UniProt P78540); test: in vitro enzyme assay to detect the production of urea directly proportional to the activity of Arginase II; format: functional; set-up: scale not given: in the data most compounds retested in dose-response had high values
T3 sequence (whole entry): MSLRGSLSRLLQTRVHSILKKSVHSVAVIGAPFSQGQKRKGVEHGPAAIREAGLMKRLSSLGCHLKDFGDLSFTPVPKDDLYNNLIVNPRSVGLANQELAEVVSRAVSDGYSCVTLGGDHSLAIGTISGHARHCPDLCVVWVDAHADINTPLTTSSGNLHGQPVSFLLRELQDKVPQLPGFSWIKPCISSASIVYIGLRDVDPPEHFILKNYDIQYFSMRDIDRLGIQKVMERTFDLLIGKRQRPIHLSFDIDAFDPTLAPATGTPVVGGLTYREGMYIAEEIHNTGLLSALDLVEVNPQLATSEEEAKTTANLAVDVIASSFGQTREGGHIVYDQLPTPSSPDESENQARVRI

[7] = target: T4, Proteasome subunit beta (Trypanosoma cruzi) (UniProt O96673); test: Trypanosoma cruzi proteasome chymotrypsin-like activity (TcProtChymo) assay.; format: functional; set-up: scale not given: in the data most compounds retested in dose-response had high values; details: 9.37 µM
T4 sequence (whole entry): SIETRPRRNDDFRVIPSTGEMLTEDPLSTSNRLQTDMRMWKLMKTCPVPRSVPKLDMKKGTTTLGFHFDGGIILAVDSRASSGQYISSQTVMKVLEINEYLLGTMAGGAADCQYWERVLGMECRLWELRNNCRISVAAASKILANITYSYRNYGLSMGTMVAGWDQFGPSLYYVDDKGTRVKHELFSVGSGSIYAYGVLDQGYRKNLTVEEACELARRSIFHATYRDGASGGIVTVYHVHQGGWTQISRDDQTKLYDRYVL

Homo sapiens = organism: Homo sapiens; test: To identify inhibition of the IFN signalling (Jak-Stat) pathway via expression of an eGFP reporter gene under the control of an IFN-stimulated response element (ISRE) containing MxA promoter.; format: functional; set-up: scale not given: direction of the effect not stated beside the values; details: 30 µM
[8] = target: Shiga toxin 2 (Escherichia coli O157:H7) (UniProt P09385+P09386); test: E. coli 0.157:H7 Shiga Toxin SOP - stx2 screening assay; format: functional; set-up: scale not given: direction of the effect not stated beside the values; details: 30 µM
[9] = target: T5, Tyrosyl-tRNA synthetase, putative (Trypanosoma cruzi (strain CL Brener)) (UniProt Q4DSP6); test: Trypanosoma cruzi tyrosyl tRNA synthetase (TcYRS) _High Tyrosine SOP; format: functional; set-up: scale not given: in the data most compounds retested in dose-response had high values; details: 30 µM
T5 sequence (whole entry): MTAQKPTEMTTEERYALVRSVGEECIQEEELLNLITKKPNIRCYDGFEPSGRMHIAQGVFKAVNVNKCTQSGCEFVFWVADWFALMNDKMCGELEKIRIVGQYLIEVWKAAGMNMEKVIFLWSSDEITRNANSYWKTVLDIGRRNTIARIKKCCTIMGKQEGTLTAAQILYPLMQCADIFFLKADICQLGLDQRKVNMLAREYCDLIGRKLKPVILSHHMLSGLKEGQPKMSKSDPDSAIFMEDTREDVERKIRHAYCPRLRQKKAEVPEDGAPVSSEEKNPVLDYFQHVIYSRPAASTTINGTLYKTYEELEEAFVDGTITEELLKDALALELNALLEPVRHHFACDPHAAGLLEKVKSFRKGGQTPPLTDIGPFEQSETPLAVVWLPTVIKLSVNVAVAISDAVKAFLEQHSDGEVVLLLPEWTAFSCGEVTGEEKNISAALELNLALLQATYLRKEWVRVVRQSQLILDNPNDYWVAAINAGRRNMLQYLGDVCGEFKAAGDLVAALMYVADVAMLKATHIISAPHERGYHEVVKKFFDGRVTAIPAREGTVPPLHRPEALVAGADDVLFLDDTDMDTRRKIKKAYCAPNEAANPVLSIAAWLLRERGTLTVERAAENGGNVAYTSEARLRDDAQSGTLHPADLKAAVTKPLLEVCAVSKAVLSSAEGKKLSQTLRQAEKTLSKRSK

[10] = target: T5, Tyrosyl-tRNA synthetase, putative (Trypanosoma cruzi (strain CL Brener)); test: Trypanosoma cruzi tyrosyl tRNA synthetase (TcYRS) SOP; format: functional; set-up: scale not given: direction of the effect not stated beside the values; details: 30 µM
[11] = target: Chromo domain-containing protein 1 (Saccharomyces cerevisiae (strain ATCC 204508 / S288c) (Baker's yeast)) (UniProt P32657); test: ScCHD-1 Enzyme Inhibition Assay; format: functional; set-up: scale not given: in the data most compounds retested in dose-response had high values; details: 30 µM
[12] = target: T6, Methionyl-tRNA synthetase, putative (Leishmania donovani (strain BPK282A1)) (UniProt E9BF75); test: Leishmania donovani Methionine tRNA synthetase (LdMetRS):v7. Dose response assay; format: functional; set-up: conc 80 nM, time 150 minutes
T6 sequence (whole entry): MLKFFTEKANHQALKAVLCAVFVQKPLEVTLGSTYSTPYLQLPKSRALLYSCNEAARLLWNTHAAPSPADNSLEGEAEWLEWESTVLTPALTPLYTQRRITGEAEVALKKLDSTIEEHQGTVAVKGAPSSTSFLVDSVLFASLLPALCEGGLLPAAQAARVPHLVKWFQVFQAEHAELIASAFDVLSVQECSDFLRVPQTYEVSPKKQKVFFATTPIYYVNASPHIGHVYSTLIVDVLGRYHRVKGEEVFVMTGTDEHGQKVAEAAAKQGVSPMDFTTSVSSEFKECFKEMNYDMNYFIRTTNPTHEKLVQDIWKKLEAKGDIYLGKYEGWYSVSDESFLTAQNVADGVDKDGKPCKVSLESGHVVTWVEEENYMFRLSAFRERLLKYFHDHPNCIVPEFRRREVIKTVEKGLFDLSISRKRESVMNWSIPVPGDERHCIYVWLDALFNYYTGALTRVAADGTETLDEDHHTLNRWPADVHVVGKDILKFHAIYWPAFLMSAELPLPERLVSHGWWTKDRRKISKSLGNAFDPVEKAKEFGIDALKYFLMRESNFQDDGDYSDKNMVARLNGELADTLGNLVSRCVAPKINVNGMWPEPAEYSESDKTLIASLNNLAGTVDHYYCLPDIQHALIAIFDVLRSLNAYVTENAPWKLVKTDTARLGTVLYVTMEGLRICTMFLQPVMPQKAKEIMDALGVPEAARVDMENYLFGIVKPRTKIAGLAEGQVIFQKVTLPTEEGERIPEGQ

Chain of Protein translocase subunit SecA (Escherichia coli (strain K12)) (P10408 whole entry): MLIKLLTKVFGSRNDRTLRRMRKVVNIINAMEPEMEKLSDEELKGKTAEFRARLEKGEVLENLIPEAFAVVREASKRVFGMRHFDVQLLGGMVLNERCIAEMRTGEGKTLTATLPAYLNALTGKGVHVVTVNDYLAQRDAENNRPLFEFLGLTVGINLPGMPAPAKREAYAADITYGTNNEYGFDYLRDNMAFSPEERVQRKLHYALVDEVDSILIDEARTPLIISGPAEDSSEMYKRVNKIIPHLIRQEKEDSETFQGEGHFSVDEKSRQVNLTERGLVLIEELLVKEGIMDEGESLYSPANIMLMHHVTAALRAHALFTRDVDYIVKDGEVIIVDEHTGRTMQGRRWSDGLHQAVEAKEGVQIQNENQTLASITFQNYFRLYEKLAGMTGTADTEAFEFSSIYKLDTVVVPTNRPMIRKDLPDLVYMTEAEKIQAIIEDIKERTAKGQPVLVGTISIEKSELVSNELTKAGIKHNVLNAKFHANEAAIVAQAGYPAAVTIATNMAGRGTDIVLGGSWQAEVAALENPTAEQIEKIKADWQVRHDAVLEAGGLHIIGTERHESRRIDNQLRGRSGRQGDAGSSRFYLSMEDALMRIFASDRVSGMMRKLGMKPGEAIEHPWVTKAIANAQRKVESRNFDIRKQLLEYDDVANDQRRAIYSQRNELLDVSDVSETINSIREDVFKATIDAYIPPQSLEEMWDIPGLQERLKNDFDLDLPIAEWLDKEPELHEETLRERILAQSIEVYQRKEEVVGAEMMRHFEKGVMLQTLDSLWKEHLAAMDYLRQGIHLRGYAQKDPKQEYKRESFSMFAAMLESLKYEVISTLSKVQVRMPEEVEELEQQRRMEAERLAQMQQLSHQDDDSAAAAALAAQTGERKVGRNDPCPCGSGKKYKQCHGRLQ
Chain of Sialic acid-binding Ig-like lectin 9 (Homo sapiens) (Q9Y336 whole entry): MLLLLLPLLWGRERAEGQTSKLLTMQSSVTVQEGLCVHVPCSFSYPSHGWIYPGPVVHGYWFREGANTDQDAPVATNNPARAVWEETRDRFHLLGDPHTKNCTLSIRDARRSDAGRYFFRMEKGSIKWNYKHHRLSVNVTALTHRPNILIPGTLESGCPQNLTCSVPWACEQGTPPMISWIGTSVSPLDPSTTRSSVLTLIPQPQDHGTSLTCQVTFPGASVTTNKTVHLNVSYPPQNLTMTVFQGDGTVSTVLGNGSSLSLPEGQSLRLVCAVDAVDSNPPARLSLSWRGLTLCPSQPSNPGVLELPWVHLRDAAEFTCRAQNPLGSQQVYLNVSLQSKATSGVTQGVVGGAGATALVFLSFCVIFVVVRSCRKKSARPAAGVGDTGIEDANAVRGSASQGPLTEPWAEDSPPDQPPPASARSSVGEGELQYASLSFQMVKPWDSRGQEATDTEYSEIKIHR
Chain of Chromo domain-containing protein 1 (Saccharomyces cerevisiae (strain ATCC 204508 / S288c) (Baker's yeast)) (P32657 whole entry, the tested form may be a part): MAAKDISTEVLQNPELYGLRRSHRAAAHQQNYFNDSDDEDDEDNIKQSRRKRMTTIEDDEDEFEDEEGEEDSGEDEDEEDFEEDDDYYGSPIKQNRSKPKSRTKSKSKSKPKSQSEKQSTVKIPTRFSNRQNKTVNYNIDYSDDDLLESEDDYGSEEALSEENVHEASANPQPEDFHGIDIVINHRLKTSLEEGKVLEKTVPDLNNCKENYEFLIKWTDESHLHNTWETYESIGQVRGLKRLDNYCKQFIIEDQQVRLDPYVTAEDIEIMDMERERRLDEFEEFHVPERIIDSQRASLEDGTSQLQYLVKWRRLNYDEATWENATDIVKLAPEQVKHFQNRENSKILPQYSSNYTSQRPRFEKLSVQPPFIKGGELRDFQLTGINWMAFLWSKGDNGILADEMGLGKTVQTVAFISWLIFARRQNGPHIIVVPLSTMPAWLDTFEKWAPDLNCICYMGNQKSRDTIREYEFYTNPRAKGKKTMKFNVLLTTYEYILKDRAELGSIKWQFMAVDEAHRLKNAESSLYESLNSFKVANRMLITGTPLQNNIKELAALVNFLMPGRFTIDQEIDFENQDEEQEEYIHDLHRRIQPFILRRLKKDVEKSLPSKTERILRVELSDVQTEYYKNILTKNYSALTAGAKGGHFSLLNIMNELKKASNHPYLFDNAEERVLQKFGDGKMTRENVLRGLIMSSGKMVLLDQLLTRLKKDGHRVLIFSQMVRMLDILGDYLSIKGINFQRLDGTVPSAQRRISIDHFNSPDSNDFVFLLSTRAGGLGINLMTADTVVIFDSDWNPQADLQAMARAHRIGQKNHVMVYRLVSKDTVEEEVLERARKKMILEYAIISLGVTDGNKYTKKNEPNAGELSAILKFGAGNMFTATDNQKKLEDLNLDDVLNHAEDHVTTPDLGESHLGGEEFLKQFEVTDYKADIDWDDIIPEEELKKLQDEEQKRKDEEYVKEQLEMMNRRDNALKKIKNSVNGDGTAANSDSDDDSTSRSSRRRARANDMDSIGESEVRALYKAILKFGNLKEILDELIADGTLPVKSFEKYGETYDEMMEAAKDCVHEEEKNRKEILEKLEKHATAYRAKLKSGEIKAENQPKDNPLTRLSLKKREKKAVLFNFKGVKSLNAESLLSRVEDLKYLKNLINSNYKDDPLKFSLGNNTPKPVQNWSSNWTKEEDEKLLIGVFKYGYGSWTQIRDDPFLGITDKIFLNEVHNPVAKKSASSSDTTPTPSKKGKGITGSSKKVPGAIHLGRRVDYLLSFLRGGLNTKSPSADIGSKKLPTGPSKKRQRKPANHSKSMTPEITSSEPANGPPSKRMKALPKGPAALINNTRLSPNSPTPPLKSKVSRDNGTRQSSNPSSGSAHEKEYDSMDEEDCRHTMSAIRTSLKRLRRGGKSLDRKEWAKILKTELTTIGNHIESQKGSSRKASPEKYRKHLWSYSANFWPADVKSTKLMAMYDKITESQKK

SMILES	Percent Effect [1] [%]	Percent Effect [2] [%]	Percent Effect [3] [%]	Percent Effect [4] [%]	Percent Effect [5] [%]	Percent Effect (Trypanosoma cruzi) [%]	Percent Effect ([6]; 30 µM) [%]	Percent Effect ([6]; 33.3 µM) [%]	Percent Effect [7] [%]	Percent Effect (Homo sapiens) [%]	Percent Effect [8] [%]	Percent Effect [9] [%]	Percent Effect [10] [%]	Percent Effect [11] [%]	PXC50 ([12]; MAX_EFFECT 13.05483029)	PXC50 ([12]; MAX_EFFECT 13.8381201)
O=C1CSC(c2ccsc2)c2c(n(C3CCOCC3)[nH]c2=O)N1 (stereo not given)	-1.28	14.7	-2.38	-5.51	3.3	-0.589	7.03	94.2	8.13	6.12	-12.8	6.35	12.8	-11.9		
Cc1nnc(N2CCCC3(CN(Cc4ccncc4)CCO3)C2)o1 (stereo not given)	3.96	5.48	-2.96	0.217	8.21	-4.76		-2	20.3	6.92	-16.9	4.17	16.1	0.771		
FC(F)(F)c1cc(-c2cccs2)nc(N2CCN3CCCC3C2)n1 (stereo not given)															< 4	< 4
COc1cc(CNC(C)Cn2cccn2)cc(OC)c1OC (stereo not given)	0.206	18.2	-3.28	0.589	-6.87	-7.3		4.98	2.87	29.8	-15.9	7.77	14.6	-9.78		
CCN1C[C@H]2C[C@H](C(=O)NCc3cccnc3)[C@@H](C1)O2	-1.53	0	4.45	-69.3	5.53	1.07		2.23	11.1	-10.6	2.21	3.24	10.3	2		
